Screens deposited in PubChem by National Center for Advancing Translational Sciences (NCATS).
CtBP-E1A inh – blocks the CtBP interaction with E1A; AlphaScreen GST-E1A/His-CtBP binding, 1536-well; hits give low values; activity change, % (no concentration beside the values); 340,000 tested, 0.49% active; AID 651724; in the data active means activity change below about -65%; inconclusive means mostly about -30% to -63%
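Steps: dispense buffer (Tris pH 8.0, NaCl 300 mM, TCEP 1 mM, BSA, Tween 20); add 5X protein mix (GST-E1A, His-CtBP, 125 nM each); pin 23 nL compound; 2 h at 37 °C, dark; add 5X beads (50 ug/mL); 1 h; read.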
DT40 TDP1 CPT – DT40-hTDP1 cell growth loss with CPT; chicken DT40 Tdp1-/-;hTDP1 cells + 20 nM CPT, ATP luminescence, 48 h; Potency, µM (series often up to 46.2 µM), for the others: at the highest dose activity change, negative = growth inhibition, usual class: inhibitors; 420,000 tested, 12% active; further: potency means the concentration at half of the fitted maximal effect; nearly all actives have a fitted effect of over 55% in size
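Chicken DT40 Tdp1-/- cells stably complemented with human TDP1 were seeded at 400 cells/well in medium containing 20 nM camptothecin, exposed to pin-transferred compounds, and grown at 37 °C for at least 48 hr. Viability was read as ATP luminescence.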
Six1-Eya2 blk – inhibitors of human Six1/Eya2 interaction. Q15475+O00167. AlphaScreen GST-Six1/His-Eya2 binding, biochemical; hits give low values. activity change, % (concentration not given with the values). 360,000 tested, 0.56% active. AID 651725; in the data active means activity change below about -65%; inconclusive means mostly about -30% to -63%
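Six1/Eya2 binding was read as AlphaScreen signal after compounds were pinned into GST-Six1 plus His-tagged Eya2 (5X stock 250/500 nM) in pH 8.0 Tris/NaCl/TCEP buffer, beads added, then incubated 1 h, 37 C, dark.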
DT40 TDP1 no CPT – qHTS for Inhibitors of human tyrosyl-DNA phosphodiesterase 1 (TDP1): qHTS in cells in absence of CPT | DT40 Tdp1-/- hTDP1 cells, no CPT, ATP luminescence, 48 h | Potency, µM (doses to about 46.2 µM), for the others: top-dose activity change, negative = growth inhibition, actives largely listed as inhibitors | 420,000 tested, 15% active | AID 686978, 2013; further: potency means the concentration at half of the fitted maximal effect; nearly all actives have a fitted effect of over 55% in size
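DT40 Tdp1-/-;hTDP1 cells, no CPT (DMSO vehicle only), 400 cells/well; compounds pin-transferred; ≥48 hr, 37 °C; CellTiter-Glo 30 min RT dark, luminescence read.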
TDP1 block – inhibitors of human tyrosyl-DNA phosphodiesterase TDP1 | 350,000 tested, 0.28% active | AID 485290 | Potency, µM (highest dose often 130 µM), without a hit: top-dose activity change, negative = inhibition, actives largely listed as inhibitors | Q9NUW8 | recombinant TDP1, AlphaScreen DNA substrate cleavage; further: potency means the concentration at half of the fitted maximal effect; nearly all actives have a fitted effect of over 40% in size
Target sequence (Q9NUW8 whole entry, looked up): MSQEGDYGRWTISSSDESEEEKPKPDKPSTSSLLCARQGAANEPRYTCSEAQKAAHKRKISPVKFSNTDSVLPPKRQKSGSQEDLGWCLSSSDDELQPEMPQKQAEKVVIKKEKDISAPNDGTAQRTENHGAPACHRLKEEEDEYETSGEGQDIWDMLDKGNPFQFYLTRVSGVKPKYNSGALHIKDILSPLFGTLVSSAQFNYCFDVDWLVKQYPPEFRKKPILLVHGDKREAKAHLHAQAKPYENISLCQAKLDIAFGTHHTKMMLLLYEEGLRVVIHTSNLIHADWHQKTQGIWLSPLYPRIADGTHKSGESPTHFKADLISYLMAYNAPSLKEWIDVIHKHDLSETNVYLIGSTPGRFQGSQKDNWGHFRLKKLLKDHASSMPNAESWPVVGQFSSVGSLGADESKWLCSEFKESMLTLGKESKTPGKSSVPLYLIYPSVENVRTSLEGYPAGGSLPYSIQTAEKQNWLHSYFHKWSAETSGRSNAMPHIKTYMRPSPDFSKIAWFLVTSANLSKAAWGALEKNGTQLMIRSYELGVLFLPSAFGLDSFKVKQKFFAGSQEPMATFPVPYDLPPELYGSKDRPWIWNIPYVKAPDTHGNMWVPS
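E. coli-derived human Tdp1, 1 nM final. Cpd preinc 15 min RT; substrate 15 nM final, 5 min RT; AS bead mix 10 ug/ml final, 10 min RT. Signal loss = tyrosine-FITC cleavage. No-enzyme wells = max signal.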
IL1B secr inh – blocks inflammasome-driven IL-1 beta release; 360,000 tested, 4.7% active; THP-1 LPS/ATP IL-1B secretion, AlphaLISA, 16 h; hits give low values; activity change, % at 57.5 µM; in the data active means activity change below about -50%; inconclusive means mostly about -30% to -49%
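Secreted IL-1B measured by AlphaLISA bead assay after 16 h compound exposure of THP-1 cells; compounds (final up to 57.5 uM) added 1 h before LPS (250 ng/mL) and ATP (1.25 mM) stimulation; lower signal means less secretion.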
* marks the source's active call; other numbers are inactive results; ? = inconclusive; / = no result shown; [ ] = remark or other dose. In the library only some 18% were active in any assay of this set; here they are far more common. Unless noted, the call rests on the fitted dose curve; in most records, active means well fitted curve in the direction sought with a large enough effect; inconclusive means small, poorly fitted or top-dose-only effect, or another doubt; inactive means no such curve, though single readings can be large; an effect the other way counts as inactive or inconclusive. On the % scale 0 is the no-effect control and ±100 the full control effect.

SMILES	CtBP-E1A inh	DT40 TDP1 CPT	Six1-Eya2 blk	DT40 TDP1 no CPT	TDP1 block	IL1B secr inh
CCOC(=O)C1=C(C)N(C)C(=S)NC1c1c(OCC)ccc2ccccc12 (configuration not stated)	-9.8	?	-11.1	-93.6%	1.2%	24.1
Cc1c(C(=O)N2CCOCC2)cc(C(C)(C)C)n1-c1ccccc1	-5.8	?	-1.8	20.6µM*	8.9%	-1.7
COc1cc(SC)ccc1C(=O)N1CCN(c2ccccc2OC)CC1	-2.5	20.6µM*	-1.3	4.61µM*	-5.1%	29.8
COc1ccc(-n2cc(-c3ccccc3)c3c(NC4CCCCC4)ncnc32)cc1	/	?	/	11.6µM*	7.8%	/
CCc1nc2nc(C)cc(Nc3cccc(C)c3C)n2n1	/	?	/	-16.4%	0.0%[12.3 µM]	/
CN1/C(=C\C(=S)NC(=O)c2ccccc2Cl)C(C)(C)c2ccccc21	-28.3	7.31µM*	?	4.61µM*	10.6%	-53.5*
COc1ccc(Cl)c(-c2cc(C(=O)Nc3ccccc3)[nH]n2)c1	4.5	23.1µM*	-5.5	16.4µM*	/	-51.0*
COc1cccc(C(=O)OC(C)C(=O)Nc2ccc3c(c2)OCO3)c1 (configuration not stated)	-1.9	13µM*	-6.2	8.2µM*	2.0%	27.7
COc1ccc(OCc2cc(C(=O)NCC3CCOCC3)no2)c(Cl)c1	-2.7	?	-2.4	-6.1%	6.3%	-19.9
CCCCOc1ccc(S(=O)(=O)Nc2ccc(-c3ccc(N4CCC(C)CC4)nn3)cc2)cc1	/	11.6µM*	/	29.1µM*	6.5%	/
COc1ccc2c(=O)c(-c3ccccc3C)c(C)oc2c1	-6.5	?	7.1	13µM*	8.6%	-22.6
CCOC(=O)N1CCC(NC(=O)c2ccc3c(c2)N(Cc2ccc(C)cc2)CCS3)CC1	-7.5	20.6µM*	-4.0	20.6µM*	4.3%	24.1
CC1CCCCC1NC(=O)/C(C#N)=C/c1ccc2c(c1)OCCO2 (configuration not stated)	0.0	?	7.2	?	0.0%	-101.7*
Oc1ccc(CCc2c(F)cccc2F)c2cccnc12	/	/	/	/	-0.1%	/
CSc1ccccc1OCc1cc(C(=O)N2CCc3[nH]cnc3C2c2ccccn2)no1 (configuration not stated)	-27.2	-14.4%	?	2.91µM*	10.6%	-15.2
Cc1c(C(=O)NCc2cccs2)sc(=O)n1Cc1ccc(S(=O)(=O)N(C)C)cc1	0.2	?	-6.2	23.1µM*	/	-19.5
CC(C)(C)SCCNC(=O)c1ccc(NS(C)(=O)=O)cc1	-0.7	-0.1%	0.5	9.1%	4.3%	-11.3
COC(=O)CSc1nnc(-c2ccoc2C)n1-c1ccc(C)cc1	-5.2	7.1%	-0.9	-25.0%	3.2%	39.3
COc1ccccc1OCCOc1ccc(/C=C2\C(=N)N3N=C(S(C)(=O)=O)SC3=NC2=O)cc1	/	?	-24.2	23.1µM*	/	-17.0
NC(=O)NN=C1c2cc(S(=O)(=O)N3CCOCC3)ccc2-c2ccc(S(=O)(=O)N3CCOCC3)cc21	/	?	/	3.0%	1.9%	/
CCOC(=O)c1ccc(-n2c(CN3CCC(O)CC3)nc3ccc([N+](=O)[O-])cc3c2=O)cc1	-0.9	20.6µM*	-4.9	?	3.5%	0.0
CCS(=O)(=O)NC(=O)C1(C)CCN1C(=O)Cc1ccc(Cl)cc1Cl (configuration not stated)	12.5	12.5%	5.8	-4.7%	/	9.6
COC(=O)[C@]12CCCCC=C1N(Cc1cccc3ccccc13)C(=O)[C@H](CC(=O)NCC13CC4CC(CC(C4)C1)C3)C2	-22.4	?	-0.4	?	/	?
COc1ccccc1NC(=O)C1=C(C)Nc2nc(-c3ccccc3)nn2C1c1ccccn1 (configuration not stated)	-2.6	8.6%	-3.9	-1.6%	0.5%	-3.3
CCc1ccccc1NC(=O)c1cc(S(=O)(=O)N2CCCc3ccccc32)ccc1F	/	16.4µM*	/	18.4µM*	0.0%	/
SMILES	CtBP-E1A inh	DT40 TDP1 CPT	Six1-Eya2 blk	DT40 TDP1 no CPT	TDP1 block	IL1B secr inh
CCCCCC/C=N/Nc1nnc(Cc2ccc(OC)c(OC)c2)c(=O)[nH]1	?	?	-73.9*	?	/	-3.3
Cc1cccc(Nc2cc(C)nc3nc(Cc4ccc(Cl)cc4)nn23)c1	/	20.6µM*	/	?	7.0%	/
O=C(Nc1ccc2c(c1)CCC2)c1cnn2c1NC(c1ccco1)CC2C(F)(F)F (configuration not stated)	-1.7	11.6µM*	-4.7	-57.9%	2.6%	-5.0
COCCNC(=O)COC(=O)/C=C/c1c(C)nn(Cc2ccc(Cl)cc2Cl)c1Cl	-0.1	14.6µM*	-1.4	16.4µM*	5.2%	1.1
CCCc1cc(C(=O)NC2CCCN(Cc3ccccc3F)C2)no1 (configuration not stated)	5.9	2.8%	-1.3	-0.9%	3.4%	-3.6
O=C(/C=C/c1ccc2c(c1)OCO2)Nc1nc(-c2ccccc2)cs1	6.9	?	4.1	?	-5.9%	?
CC1CCN(C(=O)c2ccc(NS(=O)(=O)c3ccc4[nH]c(=O)[nH]c4c3)cc2)CC1	-13.3	-16.0%	0.0	-10.9%	1.8%	0.0
COc1ccc(C2C(C(N)=O)=C(C)Nc3nc(-c4ccccc4OC)nn32)cc1OC (configuration not stated)	-0.1	8.6%	-0.8	-11.8%	1.0%	6.2
COc1ccc(Br)cc1CN(C)C(=O)c1ccc2c(c1)NC(=O)C(C)S2 (configuration not stated)	6.9	18.3%	0.1	-0.3%	4.9%	37.1
COc1ccc(NC(=O)C(c2ccncc2)n2c(=O)c(-c3ccccc3)nc3ccccc32)cc1 (configuration not stated)	-2.5	?	-15.7	?	/	-56.1*
Cc1csc2nc(COC(=O)c3ccc(NC(=O)C(C)C)cc3)cc(=O)n12	/	18.4µM*	/	25.9µM*	3.8%	/
Cc1ccc(Cc2c(-c3cccc(Cl)c3)nc3ccc(C)cn23)cc1	-3.1	?	-1.6	16.4µM*	/	-7.9
Cc1cccn2c(=O)c3cc(C#N)c(=NC(=O)c4ccncc4)n(CCCOC(C)C)c3nc12	-0.1	18.4µM*	-9.3	16.4µM*	3.0%	-18.7
CCO[C@@H]1OC(C(=O)N2CCN(Cc3ccccc3)CC2)=C[C@H](c2ccc(C(F)(F)F)cc2)[C@H]1CCCO	0.0	?	10.4	?	5.1%	-87.6*
Cc1ccsc1C(=O)OCC(=O)N1CCOCC1	0.3	-0.6%	-0.6	-2.7%	2.0%	12.2
